Screens as filed in PubChem BioAssay.
The list is not random: actives were taken first. Their share in the collection is about 6.7%.
Pf Dd2 inh – inhibitors of Plasmodium falciparum Dd2 growth. P. falciparum Dd2 growth, SYBR Green, 72 h; stronger effect = lower value. hit rate 2.3% among 94,000. activity change, % at 10 µM; in the data active = activity change below about -80%; inconclusive = no clear call, values can overlap the other calls
T cruzi growth-1 – inhibitors of T. cruzi proliferation. T. cruzi beta-gal in NIH3T3, GalScreen luminescence, 90 h. inhibition, % at 8.34 µM. hit rate 5.9% among 77,000;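 active = mean inhibition above about 93%, with at least 55% of replicates each passing it, limit read from the data, passing the limit was not always enough; inconclusive = only one of those two conditions holds; inactive = neither condition holds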
C diff growth – inhibitors of Clostridium difficile growth | hit rate 0.25% among 86,000 | Clostridium difficile clinical isolate growth, OD600, 24 h; stronger effect = lower value | growth activity, negative = inhibition, % at 16 µg/mL (by protocol);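 active = mean growth activity at or below -80% and every replicate also at or below -80%; inconclusive = mean at or below -80% but some replicate above -80%; inactive = mean growth activity above -80%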;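 also: 0% = DMSO wells and -100% = levofloxacin 16 µg/mL wells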
T cruzi growth-2 – Trypanosoma cruzi proliferation inhibition; inhibition, % at 8.35 µM; shares compounds with T cruzi growth-1; T. cruzi beta-gal in NIH3T3, GalScreen luminescence, 90 h; hit rate 72% among 5,600;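 active = mean replicate inhibition above about 95% and at least 55% of replicates individually reaching it, limit read from the data; inconclusive = only one of the two criteria is met; inactive = neither criterion is met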
T cruzi growth-3 – blocks T. cruzi growth in NIH3T3 host cells. T. cruzi beta-gal in NIH3T3, GalScreen luminescence, 90 h. shares compounds with T cruzi growth-1. hit rate 21% among 5,600. inhibition, % at 2.09 µM;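 active = mean inhibition above about 95%, with at least 55% of replicates also reaching it, limit read from the data; inconclusive = meets just one of the two conditions; inactive = meets neither condition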;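 also: plate controls were neutral control median for no effect and positive control median for full effect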
NIH3T3 tox – kills mouse NIH/3T3 fibroblasts. hit rate 14% among 5,600. cytotoxicity (signal decrease), % at 8.35 µM. shares compounds with T cruzi growth-1. AID 651742. NIH/3T3 viability, CellTiter-Glo ATP luminescence, 90 h;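 active = mean signal decrease across replicates above about 35% based on untreated-well scatter, with enough replicates individually passing, limit read from the data; inconclusive = no rule stated though some were filed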;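 also: 0% = median of neutral control wells and 100% = median of positive control wells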
NIH3T3 tox 2 – kills mouse NIH/3T3 fibroblasts; shares compounds with T cruzi growth-1; NIH/3T3 viability, CellTiter-Glo ATP luminescence, 90 h; inhibition, % at 24.9 µM; hit rate 56% among 5,600; AID 651744;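 active = mean loss of cell viability signal at or above a set limit, and enough replicates individually reaching it; inconclusive = meets only the mean limit or only the replicate share; inactive = meets neither condition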;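 also: 0% = median of neutral control wells and 100% = median of positive control wells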
* = called active by the depositor; ? = inconclusive; . = no result given.

SMILES	Pf Dd2 inh	T cruzi growth-1	C diff growth	T cruzi growth-2	T cruzi growth-3	NIH3T3 tox	NIH3T3 tox 2
C[C@@H]1CN([C@@H](C)CO)C(=O)c2cc(NC(=O)Nc3cccc4ccccc34)ccc2O[C@@H]1CN(C)Cc1ccc(C(=O)O)cc1	2	.	0	.	.	.	.
COc1ccc(NC(=O)Nc2ccc3c(c2)C(=O)N([C@@H](C)CO)C[C@H](C)[C@@H](CN(C)Cc2ccccc2)OCCCC[C@@H](C)O3)cc1	-75	69	9	.	.	.	.
C[C@@H]1CN([C@@H](C)CO)C(=O)Cc2cc(NC(=O)Cc3cn(C)c4ccccc34)ccc2O[C@@H]1CN(C)Cc1ccccc1	-28	95	-8	.	.	.	.
OC[C@@H]1[C@H](c2ccc(-c3cccnc3)cc2)[C@H]2CN(Cc3ccccn3)CCCCN12	-16	109*	-5	97*	75	4	6
C[C@@H]1CCCCO[C@@H](CN(C)Cc2ccc(Cl)c(Cl)c2)[C@H](C)CN([C@H](C)CO)C(=O)c2cc(N(C)C)ccc2O1	-74	99*	.	106*	79	-1	103*
O=C(C[C@@H]1C[C@H]2c3cc(NC(=O)NC4CCCC4)ccc3O[C@H]2[C@H](CO)O1)NCc1ccc2c(c1)OCO2	-8	.	1	.	.	.	.
C/C=C/c1cnc2c(c1)C(=O)N([C@@H](C)CO)C[C@H](C)[C@H](CN(C)C(=O)NCCC)O2	48	32	2	.	.	.	.
Cc1ccc(-c2cnc3c(c2)C(=O)N([C@@H](C)CO)C[C@@H](C)[C@H](CN(C)C(=O)CN(C)C)O3)cc1	-6	.	0	.	.	.	.
COc1ccc(NC(=O)N[C@@H]2C=C[C@H](CC(=O)NC3CCCCC3)O[C@H]2CO)cc1	9	-18	.	.	.	.	.
CCCN(C)C[C@H]1OCCCC[C@@H](C)Oc2ccc(NS(=O)(=O)c3ccc(F)cc3)cc2C(=O)N([C@H](C)CO)C[C@@H]1C	0	-9	-6	.	.	.	.
C[C@H]1CCCCO[C@H](CN(C)C(=O)Nc2ccccc2)[C@@H](C)CN([C@@H](C)CO)C(=O)c2cc(NC(=O)Nc3ccccc3)ccc2O1	-48	98*	-5	109*	20	16	12
C[C@@H]1CN([C@@H](C)CO)S(=O)(=O)c2ccc(C#CC(C)(C)O)cc2O[C@H]1CN(C)Cc1ccc(-c2ccccc2)cc1	-56	118*	8	91	113*	116*	107*
COc1ccc(-c2cnc3c(c2)C(=O)N([C@H](C)CO)C[C@H](C)[C@@H](CN(C)C(=O)Cc2ccncc2)O3)cc1	-55	112*	-5	55	59	-31	-7
C[C@H]1CN([C@@H](C)CO)C(=O)c2cc(NC(=O)Cc3cn(C)c4ccccc34)ccc2O[C@H]1CN(C)CC1CC1	-5	26	0	.	.	.	.
CC(C)NC(=O)Nc1ccc2c(c1)C(=O)N([C@H](C)CO)C[C@H](C)[C@@H](CN(C)C(=O)C1CCCCC1)OCCCC[C@@H](C)O2	-20	32	0	.	.	.	.
C[C@H]1CN([C@@H](C)CO)S(=O)(=O)c2ccc(C#CC3CCCC3)cc2O[C@@H]1CN(C)Cc1cccnc1	-66	98*	10	101*	111*	-10	105*
CN1CCN(C(=O)[C@@H]2[C@@H](CO)[C@@H]3Cn4c(cccc4=O)[C@H]2N3Cc2ccncc2)CC1	.	169*	-4	2	16	-16	-5
C/C=C/c1ccc([C@@H]2[C@@H](CO)N(C(C)=O)C23CN(C(=O)c2cnccn2)C3)cc1	-20	.	-11	.	.	.	.
C[C@H](CO)N1C[C@H](C)[C@@H](CN(C)C(=O)C2CC2)Oc2cc(-c3cccc(F)c3)ccc2S1(=O)=O	12	.	0	.	.	.	.
C[C@@H]1CCCCO[C@@H](CN(C)Cc2ccc(Cl)c(Cl)c2)[C@@H](C)CN([C@H](C)CO)C(=O)c2cc(NC(=O)Nc3ccc(F)cc3)ccc2O1	13	109*	.	101*	109*	-6	-2
